The structures appear in SMILES notation. The panel holds about 79,000 compounds, 15% with a hit somewhere; the sample as a whole holds those more often. Unmarked numbers belong to inactive results. No stated cut-off is given here; in the data, active means growth inhibition above about 70%; inactive means the rest.

These results are taken from PubChem BioAssay (NCI).

The first assay can be described thus: NCI Yeast Anticancer Drug Screen. Data for the mec2-1 strain (AID 157). To be noted: S. cerevisiae mec2-1 strain, at 50.0 µM, active compounds read high. The gist of the method:
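Compounds were applied to mec2-1 yeast cells. Their growth was then compared with that of vehicle-treated cultures to give growth inhibition.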
Regarding `Cc1ccc(C(=O)NC2c3ccccc3Oc3ccccc32)cc1`, the growth inhibition is -7.7%.

Regarding `O=C1N(C[P+](c2ccccc2)(c2ccccc2)c2ccccc2)CCCN1C[P+](c1ccccc1)(c1ccccc1)c1ccccc1`, the growth inhibition is 7.4%.

In the case of `Nc1ccc(N)c([N+](=O)[O-])c1`, the growth inhibition was -17.8%.

With `COc1ccccc1N1CCN(C(=S)Nc2ccccc2)CC1`, the growth inhibition was -13.8%.

For `c1ccc(Sc2ccccc2)cc1`, the growth inhibition was 10.5%.

As to `O=C(NC1CCCCC1)OCc1c(COC(=O)NC2CCCCC2)c(-c2ccc(Cl)c(Cl)c2)n2c1CCC2`, the growth inhibition is 7.1%.

Turning to `CC(=O)OC(C(=O)O)c1ccccc1` (stereo not drawn), the growth inhibition was -12.1%.

On to `CC(=O)NC(N)=S`, for which the growth inhibition was 3.75%.

For `Cc1nc2ccccc2c2nnc(SCC(=O)N(Cc3ccccc3)c3ccccc3)n12`, the growth inhibition was 6.6%.

Consider `CCN(CC)CCCC(C)Nc1ccnc(/C=C/c2ccc(Cl)cc2)c1` (stereo not drawn), for which the growth inhibition was -1.2%.

For the compound `Cc1cc(=O)[nH]c(NN=C2CCCC2)n1`, the growth inhibition was -52.5%.

Regarding `CC1=CC(C)(C)NC(=S)N1c1ccc(S(=O)(=O)O)c2cccc(S(=O)(=O)O)c12`, the growth inhibition was -5.25%.

On to `OCCN1CCOCC1`, for which the growth inhibition is -2.05%.

As to `CCOC(=O)C(C#N)Cc1ccccc1` (stereo not drawn), the growth inhibition was -2.15%.

For the compound `O=P(O)(O)OCC(O)CO` (stereo not drawn), the growth inhibition was -7.3%.

On to `CNC(=O)c1ccccc1CC1(O)c2ccccc2Oc2ccccc21`, for which the growth inhibition is -13.5%.

A further assay is described as follows: NCI Yeast Anticancer Drug Screen. Data for the sgs1 mgt1 strain (AID 161).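 Further: 0% = growth of cultures given vehicle only.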 To be noted: S. cerevisiae sgs1 mgt1 strain, at 50.0 µM, active compounds read high. The gist of the method:
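Compounds are added to genetically altered yeast, and growth is compared with cultures given vehicle alone to give percent inhibition.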
Consider `C1CNC(C2=NCCN2)=N1`, for which the growth inhibition is -24.5%.

Take `CCOC(=O)/C(C#N)=C/c1cccc(C)c1`: the growth inhibition is -25.2%.

Take `CC1CCC(C(=O)O)N1` (stereo not drawn): the growth inhibition is 1.7%.

With `COc1cc(/C=C(\C#N)C(=O)c2ccccc2)ccc1OCc1ccccc1`, the growth inhibition was -15.2%.

Turning to `COc1ccc(C2OC(N)=C(O)C2=O)cc1OC` (stereo not drawn), the growth inhibition is -14.4%.

With `Cc1nc2ccccc2c(C(=O)O)c1O`, the growth inhibition was 1.5%.

Take `CCCNc1ccc(C2=NCCCN2)cc1`: the growth inhibition is -3.9%.

For the compound `N#CSc1cc(S(N)(=O)=O)ccc1N`, the growth inhibition is 4.05%.

As to `O=C(O)c1cccc([N+](=O)[O-])c1O`, the growth inhibition is 8.95%.

Turning to `COc1cc(-c2ccc(NC(=O)NC3CC3)c(OC)c2)ccc1NC(=O)NC1CC1`, the growth inhibition is -24.1%.

Consider `COc1cc([C@@H]2c3cc4c(cc3[C@H](O)[C@H]3COC(=O)[C@H]23)OCO4)cc(OC)c1OC`, for which the growth inhibition was 9.05%.

`O=c1[nH]n(-c2ccccc2)c(=O)cc1Cl`: the growth inhibition was -4%.

As for `O=C(Cc1ccccc1)Cc1ccccc1`, the growth inhibition was -0.45%.

`NC(=S)CN1CCOCC1`: the growth inhibition is -5.9%.

On to `O=C(O)CSCSCC(=O)O`, for which the growth inhibition was -8.8%.

For `CCOC(=O)CCCC(=O)OCC`, the growth inhibition is 1.65%.

For the compound `Cc1ccc(C(=O)NC2c3ccccc3Oc3ccccc32)cc1`, the growth inhibition is 4.65%.

For `O=C1N(C[P+](c2ccccc2)(c2ccccc2)c2ccccc2)CCCN1C[P+](c1ccccc1)(c1ccccc1)c1ccccc1`, the growth inhibition is 3.55%.

For `Nc1ccc(N)c([N+](=O)[O-])c1`, the growth inhibition was -27.3%.

Regarding `COc1ccccc1N1CCN(C(=S)Nc2ccccc2)CC1`, the growth inhibition is 0.8%.

`c1ccc(Sc2ccccc2)cc1`: the growth inhibition is -8.5%.

`O=C(NC1CCCCC1)OCc1c(COC(=O)NC2CCCCC2)c(-c2ccc(Cl)c(Cl)c2)n2c1CCC2`: the growth inhibition is 27.4%.

Consider `CC(=O)OC(C(=O)O)c1ccccc1` (stereo not drawn), for which the growth inhibition is 0.25%.

Regarding `CSc1[nH]c(=O)ncc1F`, the growth inhibition is 3.2%.

`CC(=O)NC(N)=S`: the growth inhibition was -23.1%.

With `Cc1nc2ccccc2c2nnc(SCC(=O)N(Cc3ccccc3)c3ccccc3)n12`, the growth inhibition was -28.1%.

For the compound `CCN(CC)CCCC(C)Nc1ccnc(/C=C/c2ccc(Cl)cc2)c1` (stereo not drawn), the growth inhibition was -16.1%.

`Cc1cc(=O)[nH]c(NN=C2CCCC2)n1`: the growth inhibition was -35.4%.

`CC1=CC(C)(C)NC(=S)N1c1ccc(S(=O)(=O)O)c2cccc(S(=O)(=O)O)c12`: the growth inhibition is -13.1%.

As to `CCOC(=O)C(C#N)Cc1ccccc1` (stereo not drawn), the growth inhibition is -3.85%.

On to `O=P(O)(O)OCC(O)CO` (stereo not drawn), for which the growth inhibition is 8.95%.

`CNC(=O)c1ccccc1CC1(O)c2ccccc2Oc2ccccc21`: the growth inhibition was 9.05%.
